Activity calls are given as the source filed them. Unless noted, how the calls were made is not given here.
What was measured:
[1] = compounds binding Alexa647 anti-His antibody – biochemical, small-molecule microarray, 635 nm fluorescence, artefact control for SMM control protein annotation, primary screen (AID 1128); settings: higher = more signal;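 further: score merges feature fluorescence with signal-to-noise for each printed compound spot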
[2] = test system: Human papillomavirus type 1a E7 protein (residues 1-88); assay: HPV1a E7 small-molecule binders, primary screen, biochemical, small-molecule microarray, residues 1-88, 635 nm (AID 1129); settings: small-molecule microarray binding, fluorescence 635 nm; higher = more signal
[3] = target: Focal adhesion kinase 1 (Homo sapiens) (UniProt Q05397); assay: PTK2 protein binding on printed compound slides – biochemical, small-molecule microarray, 635/667 nm fluorescence, BSA, DTT, primary screen (AID 1130); settings: 635 nm fluorescence, higher = more signal;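 further: composite of spot emission at 667 nm and signal to noise over triplicate slides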
Focal adhesion kinase 1 (Homo sapiens), sequence (Q05397 whole entry, looked up): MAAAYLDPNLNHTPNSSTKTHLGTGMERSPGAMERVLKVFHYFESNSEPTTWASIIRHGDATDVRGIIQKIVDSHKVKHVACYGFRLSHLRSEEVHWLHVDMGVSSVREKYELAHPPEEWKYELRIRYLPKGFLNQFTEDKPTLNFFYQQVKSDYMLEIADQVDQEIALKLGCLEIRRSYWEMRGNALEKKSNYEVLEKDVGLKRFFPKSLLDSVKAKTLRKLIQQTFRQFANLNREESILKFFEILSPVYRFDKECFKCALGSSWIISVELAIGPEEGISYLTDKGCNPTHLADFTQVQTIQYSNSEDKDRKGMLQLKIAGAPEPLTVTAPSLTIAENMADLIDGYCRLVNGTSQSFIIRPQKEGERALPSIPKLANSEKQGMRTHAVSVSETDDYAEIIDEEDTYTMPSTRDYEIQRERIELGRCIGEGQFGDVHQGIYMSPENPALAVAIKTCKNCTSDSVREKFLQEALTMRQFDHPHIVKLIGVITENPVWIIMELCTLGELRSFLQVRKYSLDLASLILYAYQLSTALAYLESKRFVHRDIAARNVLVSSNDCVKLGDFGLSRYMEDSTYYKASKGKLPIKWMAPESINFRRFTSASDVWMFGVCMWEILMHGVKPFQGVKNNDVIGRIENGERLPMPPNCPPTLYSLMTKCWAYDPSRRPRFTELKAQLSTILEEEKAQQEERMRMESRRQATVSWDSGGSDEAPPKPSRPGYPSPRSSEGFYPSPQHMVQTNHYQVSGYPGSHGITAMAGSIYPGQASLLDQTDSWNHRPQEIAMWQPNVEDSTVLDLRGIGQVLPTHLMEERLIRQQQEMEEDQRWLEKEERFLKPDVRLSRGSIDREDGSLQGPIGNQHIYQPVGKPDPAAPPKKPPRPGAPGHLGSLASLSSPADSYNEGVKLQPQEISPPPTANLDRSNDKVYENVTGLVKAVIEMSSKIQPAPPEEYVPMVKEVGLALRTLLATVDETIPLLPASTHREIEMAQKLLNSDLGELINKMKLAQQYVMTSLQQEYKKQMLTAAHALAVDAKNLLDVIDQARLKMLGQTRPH

[4] = test system: Fibrinogen (Alexa647-labelled); assay: Alexa647-fibrinogen binding to printed small molecules – biochemical, small-molecule microarray, 635/667 nm fluorescence, artefact control for SMM control-protein annotation, profiling panel (AID 1131); settings: fibrinogen-A647 binding fluorescence, higher = more signal;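 further: z-score merges 667 nm fluorescence with per-spot signal-to-noise over triplicate slides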
[5] = target: Follistatin (Homo sapiens) (UniProt P19883); assay: FST protein binding to printed compounds – biochemical, small-molecule microarray, 635/667 nm fluorescence, primary screen (AID 1132); settings: 635 nm fluorescence, higher = more signal
Follistatin (Homo sapiens), sequence (P19883 whole entry, looked up): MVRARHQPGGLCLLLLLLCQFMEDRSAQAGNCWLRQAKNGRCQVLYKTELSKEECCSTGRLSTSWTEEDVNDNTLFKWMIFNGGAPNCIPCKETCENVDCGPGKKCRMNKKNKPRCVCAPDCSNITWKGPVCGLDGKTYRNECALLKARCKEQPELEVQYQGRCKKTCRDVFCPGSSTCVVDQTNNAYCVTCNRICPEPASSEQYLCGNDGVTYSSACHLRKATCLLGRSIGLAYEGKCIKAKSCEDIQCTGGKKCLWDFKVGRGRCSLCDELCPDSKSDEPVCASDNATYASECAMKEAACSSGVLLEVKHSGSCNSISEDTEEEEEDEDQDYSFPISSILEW

[6] = target: Fibroblast growth factor 2 (Homo sapiens) (UniProt P09038); assay: basic fibroblast growth factor binding to printed compounds – biochemical, small-molecule microarray, 635/667 nm fluorescence, primary screen (AID 1133); settings: FGF2, fluorescence 635/667, higher = more signal
Fibroblast growth factor 2 (Homo sapiens), sequence (P09038 whole entry, looked up): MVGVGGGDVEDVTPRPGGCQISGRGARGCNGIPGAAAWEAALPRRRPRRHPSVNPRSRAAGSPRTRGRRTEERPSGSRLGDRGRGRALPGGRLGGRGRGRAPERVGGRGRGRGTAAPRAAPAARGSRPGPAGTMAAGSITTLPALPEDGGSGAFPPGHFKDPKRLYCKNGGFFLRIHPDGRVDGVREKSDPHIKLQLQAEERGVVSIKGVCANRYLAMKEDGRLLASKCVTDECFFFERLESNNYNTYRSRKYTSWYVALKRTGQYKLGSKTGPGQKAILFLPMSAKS

[7] = JC-1 mitochondrial potential readout, lung cancer cells – cell-based, A549, JC-1 fluorescence, basal, 24 h, 100 nL, profiling panel (AID 1138); settings: higher = more signal;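 further: A549 lung adenocarcinoma cells under basal conditions with no added stimulus; test concentration not given here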
Lefty1 = Lefty1 protein binding to printed compounds – biochemical, small-molecule microarray, 635/667 nm fluorescence, primary screen (AID 1139); settings: fluorescence 635/667, higher = more signal
[8] = test system: wheat germ agglutinin (Triticum aestivum), Alexa647-labelled; assay: Alexa647-WGA lectin binding to printed small molecules – biochemical, small-molecule microarray, 635/667 nm fluorescence, artefact control for SMM control-protein annotation, profiling panel (AID 1140); settings: WGA-A647 binding, 635 nm fluorescence, higher = more signal;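 further: score merges 667 nm feature emission with signal to noise over triplicate slides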
[9] = target: Luciferin 4-monooxygenase (Photinus pyralis) (UniProt P08659); assay: inhibition of purified Photinus pyralis luciferase – biochemical, luminescence, purified enzyme, 2006 set, primary screen (AID 1141); settings: purified firefly luciferase, SteadyGlo luminescence, 30 min; higher = more signal, called active from +8 up or from −8 down;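 further: cell-free assay with purified firefly luciferase at 100 ng per well in PBS; test concentration not given here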
Luciferin 4-monooxygenase (Photinus pyralis), sequence (P08659 whole entry, looked up): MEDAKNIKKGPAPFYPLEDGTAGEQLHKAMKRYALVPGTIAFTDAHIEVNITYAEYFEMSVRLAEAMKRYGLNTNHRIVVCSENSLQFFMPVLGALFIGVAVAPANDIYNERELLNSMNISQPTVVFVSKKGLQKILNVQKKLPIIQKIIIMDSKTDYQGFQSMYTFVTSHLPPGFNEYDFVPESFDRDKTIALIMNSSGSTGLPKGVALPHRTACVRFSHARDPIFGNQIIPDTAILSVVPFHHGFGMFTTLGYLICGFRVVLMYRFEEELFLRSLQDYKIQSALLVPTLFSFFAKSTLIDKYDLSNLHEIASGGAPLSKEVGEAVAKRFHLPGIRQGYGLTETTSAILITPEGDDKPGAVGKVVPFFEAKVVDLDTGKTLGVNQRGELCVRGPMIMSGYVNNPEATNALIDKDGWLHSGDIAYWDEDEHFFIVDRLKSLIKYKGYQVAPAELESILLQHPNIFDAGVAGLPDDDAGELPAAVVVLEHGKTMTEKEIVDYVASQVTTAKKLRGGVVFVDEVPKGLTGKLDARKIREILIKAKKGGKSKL

[10] = test system: Wnt5a (protein binding on small-molecule microarray); assay: small molecules binding Wnt5a protein – biophysical, small-molecule microarray, 635/667 nm fluorescence, primary screen (AID 1142); settings: 635 nm fluorescence, higher = more signal;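 further: fluorescence read at 667 nm with signal to noise per printed feature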
[11] = ATP-based viability of Huh7 replicon cells – cell-based, CellTiter-Glo luminescence, basal, 48 h, cytotoxicity control for HCV replication inhibitor project, primary screen (AID 1143); settings: higher = more signal, called active from +8 up or from −8 down;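 further: Huh7 hepatoma cells carrying a hepatitis C replication reporter with no stimulus; test concentration not given here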
[12] = Pseudomonas biofilm growth suppression – PAO1 strain, BacTiter-Glo luminescence, LB-PBS, primary screen (AID 1144); settings: P. aeruginosa PAO1 biofilm, 12 h, higher = more signal
[13] = basal CRE-LacZ reporter activity in PC12 – cell-based, unstimulated, primary screen (AID 1145); settings: no forskolin, luminescence, 4.5 h, higher = more signal, called active from +8 up or from −8 down
[14] = forskolin-driven CRE-LacZ activity in PC12 – cell-based, CRE-LacZ reporter, forskolin-stimulated, primary screen (AID 1146); settings: luminescence, 4.5 h, higher = more signal, called active from +8 up or from −8 down;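 further: PC12 cells with 6xCRE LacZ reporter stimulated by forskolin 10 µM; beta-galactosidase reporter signal reflecting CREB driven transcription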
[15] = target: Streptavidin (Streptomyces avidinii) (UniProt P22629); assay: compounds binding control protein streptavidin – biophysical, small-molecule microarray, 635/667 nm fluorescence, artefact control for SMM compound annotation, primary screen (AID 1147); settings: higher = more signal;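 further: signal reflects streptavidin binding to arrayed compounds as a control protein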
Streptavidin (Streptomyces avidinii), sequence (P22629 whole entry, looked up): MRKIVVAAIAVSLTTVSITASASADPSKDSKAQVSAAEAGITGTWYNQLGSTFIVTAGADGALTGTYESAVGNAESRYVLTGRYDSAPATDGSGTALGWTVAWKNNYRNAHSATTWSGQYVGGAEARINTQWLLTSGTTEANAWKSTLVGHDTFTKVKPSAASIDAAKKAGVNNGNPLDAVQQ

[16] = probe aInhba binding on compound microarray – biochemical, small-molecule microarray, 635/667 nm fluorescence, primary screen (AID 1148); settings: higher = more signal;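 further: score merges 667nm spot fluorescence with signal-to-noise for antibody binding to printed compounds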
Torsin-1A (Homo sapiens) [17] = target: Torsin-1A (Homo sapiens) (UniProt O14656); assay: TOR1A wild-type binding on microarray – cell lysate, small-molecule microarray, lysate, 635/667 nm, primary screen (AID 1149); settings: COS7 hTOR1A-WT lysate, 635 nm fluorescence, higher = more signal
Torsin-1A (Homo sapiens), sequence (O14656 whole entry, looked up): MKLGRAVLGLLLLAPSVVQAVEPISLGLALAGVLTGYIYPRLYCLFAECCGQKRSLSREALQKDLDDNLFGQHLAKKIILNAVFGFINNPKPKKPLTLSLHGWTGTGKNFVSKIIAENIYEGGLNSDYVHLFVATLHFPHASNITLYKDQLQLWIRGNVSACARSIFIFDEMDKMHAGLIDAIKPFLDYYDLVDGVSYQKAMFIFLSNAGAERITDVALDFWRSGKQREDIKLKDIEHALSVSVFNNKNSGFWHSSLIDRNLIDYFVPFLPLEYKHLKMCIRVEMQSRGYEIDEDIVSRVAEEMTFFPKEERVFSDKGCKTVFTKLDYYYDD

Torsin-1A (Homo sapiens) [18] = target: Torsin-1A (Homo sapiens) (UniProt O14656); assay: torsin A mutant lysate binding on microarrays – cell lysate, small-molecule microarray, COS7 lysate, 635/667 nm fluorescence, primary screen (AID 1150); settings: COS7 hTOR1A mutant lysate, 635 nm fluorescence, higher = more signal;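 further: score pools 667 nm emission and signal to noise measuring lysate protein binding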
[19] = test system: Sonic hedgehog protein (Shh); assay: Sonic hedgehog microarray binding compounds – biochemical, small-molecule microarray, 635/667 nm fluorescence, primary screen (AID 1151); settings: 635 nm fluorescence, higher = more signal;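 further: Shh protein binding to compounds spotted on small-molecule microarray slides; score combines spot fluorescence intensity with signal-to-noise across triplicate slides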

Row | Compound | composite z-score [1] | composite z-score [2] | composite z-score [3] | composite z-score [4] | composite z-score [5] | composite z-score [6] | z-score [7] | composite z-score (Lefty1) | composite z-score [8] | z-score [9] | composite z-score [10] | z-score [11] | z-score [12] | z-score [13] | z-score [14] | composite z-score [15] | composite z-score [16] | composite z-score (Torsin-1A (Homo sapiens) [17]) | composite z-score (Torsin-1A (Homo sapiens) [18]) | composite z-score [19]
1 | COc1ccc([Si](C)(C)[C@@H]2[C@@H](CC(=O)N3Cc4ccccc4C[C@H]3CO)O[C@]3(C(=O)N(Cc4ccc(N5C(=O)c6cccc7cccc5c67)cc4)c4ccccc43)[C@H]2C)cc1 | 0.0827 | 1.18 | 0.949 | 0.706 | 1.33 | 1.59 | 1.2 | 1.11 | 0.323 | -1.05 (inactive) | 0.453 | -2.28 (inactive) | -0.334 (inactive) | 2.34 (inactive) | 0.972 (inactive) | 0.29 | 0.0319 | 0.645 | 0.592 | 1.69
2 | COC(=O)[C@@]1(Cc2ccc(OC)cc2)[C@H]2c3cc(C(=O)N4CCCC4)n(CCO)c3C[C@H]2CN1C(=O)c1ccccc1 | 0.603 | 1.18 | 1.05 | 0.875 | 0.113 | -0.2 | -0.117 | -0.539 | 1.03 | 1.01 (inactive) | 0.925 | -0.794 (inactive) | -0.14 (inactive) | 0.773 (inactive) | 1.41 (inactive) | 0.342 | 0.372 | -0.48 | 1.44 | -0.645
3 | COC(=O)C(CC#Cc1ccc2c(c1)[C@]1(C(=O)N2)[C@H](c2ccc(O)cc2)N2[C@H](c3ccccc3)[C@H](c3ccccc3)OC(=O)[C@H]2[C@@H]1C(=O)NC[C@H](O)c1ccccc1)C(=O)OC | 0.509 | 0.779 | 0.408 | 0.733 | 1.21 | 0.551 | -0.97 | 0.685 | 0.9 | 0.314 (inactive) | 0.0209 | -0.075 (inactive) | 0.221 (inactive) | -0.0566 (inactive) | -0.0638 (inactive) | 0.379 | 0.0769 | -0.207 | 0.276 | 1.68
4 | O=C(O)[C@@H]1[C@@H]2C(=O)N(c3ccccc3)C(=O)[C@@H]2C[C@@H]1Sc1ccccc1 | -0.102 | -0.683 | 0.236 | -1.02 | -1.19 | -1.16 | -0.677 | -1.07 | 0.627 | 1.35 (inactive) | -0.129 | 0.739 (inactive) | 0.956 (inactive) | 0.379 (inactive) | 0.774 (inactive) | -0.237 | -0.389 | -0.402 | -1.03 | -1.45
5 | CC[C@@H]1C=C(C(=O)O)[C@H](c2ccccc2)N1S(=O)(=O)c1ccc(C)cc1 | 2.57 | 1.17 | 0.178 | 0.594 | -0.0393 | -0.241 | -0.719 | 0.362 | 1.05 | 1.09 (inactive) | 0.0651 | -0.272 (inactive) | 0.853 (inactive) | -0.676 (inactive) | -0.0818 (inactive) | 0.0128 | -0.197 | 0.474 | 0.518 | -0.313
6 | CC(=O)NCCCC[C@@H]1NC(=O)[C@@H]2C[C@H](C(=O)NCCCCCN)[C@H](c3cccc(OCCO)c3)N2C1=O | 0.586 | 1.04 | 0.295 | 0.97 | 1.37 | 1.6 | 0.989 | 1.03 | 0.79 | 0.159 (inactive) | 0.698 | -0.804 (inactive) | -1.02 (inactive) | -1.34 (inactive) | -0.892 (inactive) | 1.37 | -0.19 | 0.738 | -0.0879 | 1.66
7 | CCOC(=O)C[C@H]1[C@H](OC(=O)c2cc3ccccc3oc2=O)[C@@H](NC(=O)c2ccccc2)c2cc(OCCCO)ccc2N1C(=O)c1ccccc1 | 0.29 | 0.828 | 0.138 | 0.37 | 0.744 | 1.18 | -0.816 | 0.443 | 0.0432 | 0.713 (inactive) | 0.315 | -2.83 (inactive) | 0.311 (inactive) | 3.75 (inactive) | -0.0599 (inactive) | 0.289 | -0.113 | 0.575 | 0.347 | 0.696
8 | CC1=C2[C@@H](CCc3ccccc3)OB(O)C[C@@H]2[C@@H]2C(=O)N(Cc3ccccc3)C(=O)[C@@H]2C1 | 0.0349 | 0.55 | -0.0683 | 0.987 | 0.946 | 0.33 | 0.758 | 0.388 | 0.505 | -0.653 (inactive) | 0.0023 | -0.23 (inactive) | 0.615 (inactive) | 0.39 (inactive) | -0.138 (inactive) | -0.189 | -0.285 | 0.572 | 0.333 | 0.792
9 | Cc1ccc(F)cc1S(=O)(=O)N[C@@H]1CCN(Cc2ccc(Br)cc2)C1 | -0.325 | -0.464 | -0.408 | 0.79 | 0.639 | 0.677 | 1.47 | 0.983 | 0.124 | -0.457 (inactive) | -0.144 | -3.58 (inactive) | 0.767 (inactive) | 0.764 (inactive) | -1.64 (inactive) | 0.165 | -0.0986 | 0.476 | 0.495 | 1.29
10 | [N-]=[N+]=Nc1ccccc1C[C@@]1(C(=O)NCCN2CCOCC2)N=C(c2ccc(OCCCO)cc2)O[C@@H]1c1ccccc1N=[N+]=[N-] | 2.81 | 1.24 | 0.587 | 0.989 | 1.2 | 0.752 | -0.381 | 0.383 | 0.898 | -1.71 (inactive) | 0.734 | -4.82 (inactive) | 1.52 (inactive) | 0.512 (inactive) | -1.83 (inactive) | 0.425 | 0.518 | 0.801 | -0.283 | 0.201

Reference: PubChem BioAssay
